# Test results as given in the supplement of paper PMC12636033.
# ± gives the standard deviation of the averaged measurements. In all, about 33,000 sequences were measured (“E-score (rank enrichment, -0.5 to 0.5)”: median about -0.0068, highest 2% from about 0.24 on). The sample holds the highest values, similar sequences and a random draw of the others, so the mix is not that of the screen.
# Tested on: muMax20 (Max(13-93) K31hArg/K57hArg, M65Nle)
# Assay: PBM 8-mer E-score (E-score (rank enrichment, -0.5 to 0.5)); higher = stronger preferential binding
# Protocol: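 Protein binding microarray (universal PBM chip covering all 10-mers in fixed probe flanks) with chemically synthesized human Max(13-93) bHLH-LZ analogs (not full-length Max) bearing noncanonical residues (hArg, Tha, Aib, Nle at 65) and aromatic Cys staples. Read-out per 8-mer (and its reverse complement): E-score (rank-based enrichment, -0.5 to 0.5) and Z-score of median probe intensity.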
row,Sequence,PBM 8-mer E-score
1,GAATACCA,0.121 ± 0.025
2,AAGTGATG,0.129 ± 0.12
3,GCAGATGA,0.0628 ± 0.064
4,CACGTTAG,0.0823 ± 0.07
5,AGAAAGAT,0.061 ± 0.093
6,GAGTGGCA,-0.0109 ± 0.066
7,AACCACGT,0.369 ± 0.057
8,CGGTACAC,-0.0567 ± 0.015
9,GCACCCGA,-0.265 ± 0.009
10,AGGCTATG,-0.0609 ± 0.077
11,TACCGGAA,-0.106 ± 0.24
12,GTATGTGA,0.0146 ± 0.021
13,AAAAACGG,-0.048 ± 0.14
14,ACACGTAG,0.0342 ± 0.052
15,AATAAGGG,0.11 ± 0.12
16,AATAAAGA,0.18 ± 0.015
17,TATAAAAA,0.301 ± 0.1
18,AATATGTA,0.124 ± 0.0062
19,CATTTCAA,0.217 ± 0.053
20,ATTACAGC,-0.00666 ± 0.05
21,CTATTACA,0.171 ± 0.028
22,TATTGTAA,0.242 ± 0.023
23,GTAATAAA,0.154 ± 0.041
24,GTAGAATA,0.235 ± 0.044
25,GGAATAGA,0.0778 ± 0.075

row,Sequence,PBM 8-mer E-score
1,ATTAAAAG,0.119 ± 0.073
2,CCACGTGA,0.43 ± 0.082
3,ACAAAGAC,0.226 ± 0.034
4,ATGGATAA,0.163 ± 0.05
5,ATAAATAG,0.167 ± 0.075
6,CCCAAGTC,-0.185 ± 0.0086
7,TATATAGA,0.0968 ± 0.19
8,CCCTTAGC,-0.0766 ± 0.14
9,AGCACTAG,0.0808 ± 0.12
10,ACGTTTGC,0.0313 ± 0.0058
11,AAGATAAT,0.239 ± 0.051
12,ACCCAGTG,-0.0911 ± 0.074
13,TGTGAAAA,0.289 ± 0.071
14,CATATTAG,0.121 ± 0.053
15,ATAAACTC,0.117 ± 0.039
16,CGACTGCC,-0.163 ± 0.0073
17,AATTAGTA,0.28 ± 0.034
18,ATGGGCGG,0.009 ± 0.039
19,CTAAAGAA,0.0925 ± 0.088
20,ATATAACC,0.171 ± 0.041
21,ATATAAAG,0.189 ± 0.0027
22,TAAGATAA,0.0507 ± 0.17
23,CCGTGACC,-0.272 ± 0.029
24,GGCATGCA,0.106 ± 0.091
25,CCTAAGAA,0.099 ± 0.038

row,Sequence,PBM 8-mer E-score
1,GATTGCCA,-0.0436 ± 0.034
2,CAAATGTA,0.195 ± 0.11
3,AATAAAAA,0.266 ± 0.015
4,AAAGATAG,0.0409 ± 0.14
5,AACATGGA,0.135 ± 0.0038
6,CCACAGGG,-0.0979 ± 0.07
7,ATTCACAG,-0.0684 ± 0.13
8,AGTATTAG,0.0793 ± 0.032
9,ACAATACT,0.174 ± 0.049
10,CAAAAATA,0.176 ± 0.0026
11,CTCTGCGA,-0.167 ± 0.1
12,CCCGTGTC,-0.147 ± 0.032
13,ATGTGGCA,0.0287 ± 0.095
14,TAGTTATA,0.288 ± 0.068
15,ATGTGTTA,0.276 ± 0.076
16,ACAAGGGT,0.0627 ± 0.11
17,ATTAAACG,0.287 ± 0.003
18,AATAATAT,0.244 ± 0.011
19,ACTGCCAG,-0.0897 ± 0.06
20,GTGTGTTA,0.268 ± 0.0066
21,CGTATACA,0.216 ± 0.049
22,AGGGCGAT,-0.119 ± 0.015
23,ATCCTAAG,-0.054 ± 0.025
24,GACGTAAC,0.0633 ± 0.061
25,ATCCTTGG,-0.0154 ± 0.11

row,Sequence,PBM 8-mer E-score
1,AGTTTATA,0.266 ± 0.0043
2,AAATCAAA,0.2624 ± 0.00016
3,ACAATAAG,0.21 ± 0.021
4,ATATCATG,0.175 ± 0.056
5,ACGTTTGA,0.254 ± 0.015
6,TAATGCCA,0.142 ± 0.036
7,GATGTGAA,0.105 ± 0.079
8,CGAATATA,0.237 ± 0.065
9,CGTTATAG,0.262 ± 0.046
10,CTGAATAC,-0.0332 ± 0.1
11,CCTCTCTC,-0.045 ± 0.086
12,AGCTGTAC,-0.0262 ± 0.13
13,ACATAGTA,0.0946 ± 0.04
14,AGGGGGCA,-0.0171 ± 0.019
15,CATGCATC,0.0441 ± 0.017
16,GGCTGACA,-0.104 ± 0.086
17,CTAACGCC,-0.0238 ± 0.038
18,AAAACCTA,0.269 ± 0.0045
19,TAAAAGTA,0.189 ± 0.074
20,GCTCCCCA,0.128 ± 0.042
21,ATGAATAC,0.248 ± 0.057
22,GGGGTACC,-0.196 ± 0.038
23,AACGGCCA,-0.0219 ± 0.0033
24,GAACGGAA,-0.0438 ± 0.095
25,ACTATATC,0.273 ± 0.02

row,Sequence,PBM 8-mer E-score
1,CCGAAAGG,-0.0656 ± 0.13
2,AAAAAAAG,0.178 ± 0.016
3,AACGTGCG,0.129 ± 0.053
4,ACTTCAAT,0.173 ± 0.027
5,TAATAAAA,0.246 ± 0.0097
6,GACGTGAC,0.0637 ± 0.034
7,ATATACGC,0.0468 ± 0.016
8,TTAAGGAA,0.0354 ± 0.0092
9,ATTCTAGA,0.0758 ± 0.1
10,TCACATGA,0.173 ± 0.029
11,ATATTGAC,0.0428 ± 0.0027
12,TCTAATAA,0.236 ± 0.032
13,ACGTGTTG,0.299 ± 0.081
14,ATAAAGTA,0.228 ± 0.048
15,GCCAATTA,-0.00292 ± 0.022
16,ATAAGAAT,0.165 ± 0.04
17,AATCACAA,0.172 ± 0.028
18,ATCAAAAG,0.0605 ± 0.033
19,ATATAATG,0.2202 ± 0.001
20,AATGTATA,0.279 ± 0.074
21,GACATGTC,-0.00641 ± 0.13
22,CCTCGGTA,-0.295 ± 0.042
23,AAAAAACA,0.272 ± 0.11
24,ATCAATTA,0.229 ± 0.068
25,GTTGGTAA,0.0564 ± 0.03

row,Sequence,PBM 8-mer E-score
1,CAATCACC,0.139 ± 0.013
2,ATTATTAC,0.255 ± 0.028
3,ATCACACA,0.251 ± 0.021
4,ATATTAGA,0.302 ± 0.026
5,AAAAAGAC,0.0949 ± 0.026
6,AAACTTTA,0.2 ± 0.068
7,CAACTATA,0.108 ± 0.0066
8,CATGATTC,0.0292 ± 0.013
9,TAAACAAA,0.184 ± 0.008
10,CCCAATTA,0.187 ± 0.097
11,GATCCCGA,-0.329 ± 0.0063
12,ACCAATTC,-0.0667 ± 0.11
13,GAAAACGA,0.0327 ± 0.09
14,CATAAAAG,0.138 ± 0.11
15,AGCCAATC,-0.047 ± 0.088
16,CACTGCAC,-0.0231 ± 0.055
17,AGAGCAAT,-0.0507 ± 0.013
18,ATAGAGCC,-0.106 ± 0.093
19,AAAGATAC,0.145 ± 0.05
20,GCATGATA,0.249 ± 0.015
21,CAGCCGAC,-0.22 ± 0.12
22,GAATCAGA,-0.0136 ± 0.14
23,CATGTGCA,0.292 ± 0.063
24,GATCCAAC,-0.0916 ± 0.056
25,CGCGAACC,-0.2495 ± 0.00081

row,Sequence,PBM 8-mer E-score
1,GACCGAGC,-0.276 ± 0.069
2,TACACATA,0.245 ± 0.037
3,AGCATTCC,-0.123 ± 0.17
4,CCGAGTAA,-0.0803 ± 0.014
5,AGTCCTAG,-0.0808 ± 0.069
6,ATATATAA,0.288 ± 0.052
7,GGAGAAGA,0.084 ± 0.0044
8,AGTTAGCA,0.0279 ± 0.055
9,AAATATAC,0.209 ± 0.032
10,CCGTGATC,-0.311 ± 0.027
11,GAGGCAAA,0.154 ± 0.077
12,ACTTTCAT,0.0117 ± 0.13
13,ACATACAT,0.243 ± 0.029
14,CAGAGCCA,-0.17 ± 0.01
15,AGCCTATC,0.0159 ± 0.029
16,AGACATAT,0.29 ± 0.014
17,CTACTTCA,0.00799 ± 0.001
18,AATGAACT,-0.00523 ± 0.086
19,ACAACATA,0.0952 ± 0.11
20,ATTAATTC,0.219 ± 0.0076
21,CCTCGACA,-0.0844 ± 0.042
22,CTATTATA,0.0941 ± 0.095
23,CATATTAC,0.0522 ± 0.03
